Screening results as filed in PubChem BioAssay.
The list is not random: actives were taken first. Their share in the collection is about 21%.
Pf growth 96h: Primary qHTS for delayed death inhibitors of the malarial parasite plastid, 96 hour incubation. P. falciparum luciferase reporter growth, 96 h. Potency, µM (series often up to 28.7 µM), for the others: at the top dose activity change, negative = inhibition, usual class: inhibitors. 6.9% of 320,000 active. AID 504834, 2011; further: potency means the concentration at half of the fitted maximal effect; on the % scale 0 is the no-effect control and ±100 the full control effect
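96 h incubation, 37 C, 5% CO2, of luciferase-reporter P. falciparum-infected RBCs (2% hematocrit, 0.05% parasitemia final) with test compounds; endpoint luminescence.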
NS1 inh: qHTS Assay for Inhibitors of Influenza NS1 Protein Function; Potency, µM (titrated, usually from 46.1 µM), for inactives: top-dose activity, positive = more growth; 0.4% of 270,000 active; calls by dose curve; further: potency means the concentration at half of the fitted maximal effect; actives are rising curves; nearly all actives have a fitted effect of over 50% in size
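In this qHTS, NS1 from influenza A is expressed in budding yeast, where it slows growth. Cells are switched from glucose to 2% galactose medium (pH 6.0, -URA), treated with compound, and growth recovery is read at OD600.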
Pf growth 48h: Primary qHTS for delayed death inhibitors of the malarial parasite plastid, 48 hour incubation; P. falciparum luciferase growth in erythrocytes, 48 h; Potency, µM (highest dose often 28.7 µM), inactives show at the top dose activity change, negative = inhibition, most hits filed as inhibitors; 5.9% of 310,000 active; AID 504832, 2011; further: potency means the concentration at half of the fitted maximal effect; on the % scale 0 is the no-effect control and ±100 the full control effect
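A one-generation exposure of luciferase-tagged malaria parasites in RPMI 1640/Albumax erythrocyte culture, 37 C and 5% CO2. Inhibition is inferred from decreased luminescence after adding detection reagent.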
Shiga toxin inh: A qHTS for Small Molecule Inhibitors of Shiga Toxin; AID 2315, 2010; 9.2% of 290,000 active; Vero cells, Shiga toxin protein synthesis inhibition reporter; inhibition, % at 38.7 µM; in the data active means inhibition mostly above about 28%, no sharp cut-off; inactive means mostly below about 43%; further: 0% is about no effect
CHX counter: Cycloheximide Counterscreen for Small Molecule Inhibitors of Shiga Toxin | cell reporter, cycloheximide protein synthesis inhibition counterscreen | max response, % | 12% of 300,000 active | AID 2314, 2010; in the data active means max response mostly above about 13%, no sharp cut-off; inactive means mostly below about 14%; further: read at 38.3 µM for the half of the compounds with a filed dose; 0% is about no effect
* marks the source's active call; other numbers are inactive results; i = inactive; ? = inconclusive; nt = not tested or not shown. Unless noted, the call rests on the fitted dose curve; in most records, active means well fitted inhibition curve with a large enough effect; inconclusive means small, poorly fitted or top-dose-only effect, or another doubt; inactive means no such curve, though single readings can be large or run the other way.

SMILES	Pf growth 96h	NS1 inh	Pf growth 48h	Shiga toxin inh	CHX counter
CCN(CC)S(=O)(=O)c1ccc(N2CCOCC2)c(NC(=O)C2CCCO2)c1 (stereo not given)	8.28µM*	-1.7%	?	-3.3	-2.3
COC(=O)c1c(C)[nH]c(C(=O)C(C)OC(=O)c2c(C)noc2C)c1C (stereo not given)	4.15µM*	nt	?	nt	nt
CC(=O)[C@@]1(O)CCC2C3C=CC4=CC(=O)CC[C@]4(C)C3CC[C@@]21C (stereo not given in full)	-16.0%	nt	-18.5%	nt	nt
Nc1nn2cc(-c3ccccc3)nc2c2ccccc12	259.4%	nt	i	70.4*	30.5*
COc1ccc(N(CC(=O)N2CCN(c3cccc(C)c3C)CC2)S(=O)(=O)c2c(C)noc2C)cc1	13.1µM*	12.4%	8.28µM*	-1.4	-2.9
O=C1Nc2ccccc2C12NCCc1c2[nH]c2ccccc12 (stereo not given)	nt	-9.2%	6.57µM*	21.2	-2.0
N#CC1=C(N)OC2=C(C(=O)CCC2)C1c1cc2c(cc1Br)OCO2 (stereo not given)	-14.1%	3.5%	12.3%	-4.3	1.8
Cc1nc(NC(=S)Nc2ccccc2)sc1C	53.4%	nt	199.3%	127.2*	42.8*
COc1ccc(C(=O)C(C)OC(=O)c2cccc(S(=O)(=O)Nc3cc(Cl)c(OC)cc3OC)c2)cc1 (stereo not given)	-1.7%	?	6.8%	26.1	-4.4
Cc1ccccc1NC(=O)CN1CCC(NC(=O)Nc2ccccc2)CC1	13.6%	4.9%	?	-11.6	0.8
CC1CCc2nn(CC(=O)NCc3ccc4c(c3)OCO4)cc2C1 (stereo not given)	26.8%	0.0%	4.1%	-11.7	-2.9
Cc1ccccc1CSc1nc2ccccc2c(=O)n1C	?	nt	9.28µM*	nt	nt
S=C(NCCCN1CCOCC1)Nc1ccc(Cl)c(Cl)c1	16.5µM*	11.0%	-11.0%	-11.1	-3.0
CCOc1ccc(-c2nc(CSc3nncs3)cs2)cc1OC	?	-24.1%	-11.6%	52.8	19.0*
COC(=O)C1=C(c2ccccc2OCc2ccccc2)C[C@@H]2CC[C@H]1N2C(=O)NCc1ccc([N+](=O)[O-])cc1	?	nt	11.7µM*	nt	nt
COc1ccc(C2Nc3ccccc3C(=O)N2Cc2ccco2)cc1COc1ccccc1F (stereo not given)	4.15µM*	4.7%	nt	2.0	13.0
CCN(C(=O)c1ccc(NC(=O)c2ccco2)cc1)c1ccccc1	9.28µM*	3.3%	?	-10.9	0.8
CCOc1ccc2nc3c(cc2c1)CN(CCOC)C(=NCCOC)S3	?	3.3%	?	1.4	3.3
Cc1ccc2c(CN3CC(C)CC(C)C3)cc(=O)oc2c1C (stereo not given)	14.7µM*	1.0%	?	6.7	6.3
CC[C@@H](C)[C@H](NC(=O)OC(C)(C)C)c1nnc(S(=O)(=O)Cc2cc(C)ccc2C)o1	2.6%	-184.5%	3.0%	4.5	17.7*
C[C@H](NC(=O)[C@H]1N2C(=O)c3ccccc3C2SC1(C)C)C(=O)N1CCC[C@H]1CO (stereo not given in full)	-15.9%	28.8%	?	6.6	-1.2
CC1CC(C)CN(C(=O)Cn2c(=O)n(CCCCC(=O)NCc3ccco3)c(=O)c3ccccc32)C1 (stereo not given)	?	-4.2%	?	10.1	1.2
COc1ccc(-c2n[nH]c(=S)n2-c2ccc3c(c2)OCCO3)cc1OC	25.6%	9.5%	?	49.8*	23.5*
COc1cc2nc(SCC(N)=O)n(CCC3=CCCCC3)c(=O)c2cc1OC	13.1µM*	-2.1%	-12.1%	-3.6	-5.8
COC(=O)C1=COC(C)C2CN3CCc4c([nH]c5cc(OC)c(OC)cc45)C3CC12 (stereo not given)	0.828µM*	?	?	-9.6	-2.3
SMILES	Pf growth 96h	NS1 inh	Pf growth 48h	Shiga toxin inh	CHX counter
COCCn1c(SCC(=O)Nc2ccc(NC(C)=O)cc2)nc2ccccc2c1=O	?	0.2%	-6.0%	-3.6	-1.6
COC(=O)c1ccc(NC(=O)CNC(=O)C2CCCCC2)cc1	15.8%	7.9%	24.4%	-8.8	-9.3
Cc1cccc(OCC(=O)NC(Cc2ccccc2)C(=O)O)c1 (stereo not given)	14.2%	6.6%	17.4%	-11.7	-5.9
COc1cccc(N/N=C(\C#N)S(=O)(=O)C(C)(C)C)c1	25.1%	nt	3.5%	-3.8	8.0
CC1C(=O)N2CCCc3cc(NS(C)(=O)=O)cc1c32 (stereo not given)	16.9%	3.0%	12.3%	-4.9	-0.7
CC1C(=O)N(Cc2ccc([N+](=O)[O-])cc2)c2ccccc2N1C(=O)c1c(F)cccc1F (stereo not given)	?	2.3%	9.28µM*	-7.4	-2.6
CCOC(=O)c1c(C)c(C(=O)Nc2ccccc2)c(C)n1CC	4.65µM*	-0.1%	?	31.5*	24.3*
Cc1cc(C)nc(NC(=O)c2ccc(Br)cc2)n1	34.6%	-0.7%	nt	-2.7	0.8
